Shown are actives, neighbours in structure and some others; about 4.7% of the full set was active somewhere.
D1 ag: agonists of human D1 dopamine receptor. P21728. HEK293 T-REx D1 cells, calcium flux, agonist mode. activation, % at 2 µM. hit rate 1% among 360,000
Target sequence (P21728 whole entry, looked up): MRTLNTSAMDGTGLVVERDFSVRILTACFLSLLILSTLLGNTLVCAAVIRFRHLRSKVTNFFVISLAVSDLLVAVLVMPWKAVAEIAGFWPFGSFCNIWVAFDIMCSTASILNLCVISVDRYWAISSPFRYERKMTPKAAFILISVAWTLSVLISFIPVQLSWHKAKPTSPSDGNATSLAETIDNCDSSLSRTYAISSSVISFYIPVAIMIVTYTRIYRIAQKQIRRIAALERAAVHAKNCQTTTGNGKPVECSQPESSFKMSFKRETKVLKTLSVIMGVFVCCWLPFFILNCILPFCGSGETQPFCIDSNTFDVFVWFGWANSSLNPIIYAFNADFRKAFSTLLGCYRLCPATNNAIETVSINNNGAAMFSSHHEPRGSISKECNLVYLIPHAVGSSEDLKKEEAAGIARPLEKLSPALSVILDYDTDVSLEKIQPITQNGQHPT
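Tetracycline-induced HEK293 TREx D1 cells, force-coupled to calcium signalling, were dye-loaded with a no-wash calcium kit. Compound was pin-added after a 10 s baseline. Fluorescence was read kinetically at 1 cycle/s for 180 s, with calcium rises flagged as agonism.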
D1 antag: human D1 dopamine receptor antagonism. P21728. HEK293 TREx D1 cells, calcium flux, dopamine EC80; active compounds read low. activity change, negative = inhibition, % at 10 µM. hit rate 3.2% among 360,000. AID 504652; in the data active = activity change below about -30%
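Inducible Hek293 Trex D1 cells (tetracycline, overnight, 30 C). Calcium dye 30–90 min RT. Antagonist mode: EC80 dopamine added after 180 s compound read.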
TRHR PAM: allosterically enhances the human TRH receptor. enhancement, % at 2 µM. TRHR cells, fluo-8 calcium fluorescence, EC20 TRH enhancement. hit rate 0.66% among 360,000; in the data active = enhancement above about 30%
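TRHR-expressing cells loaded with fluo-8 calcium dye were read kinetically (ex 480/em 530) during compound addition, then stimulated with an EC20 of TRH (10 nM final). Enhancement of the Gq-mediated intracellular calcium response was scored.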
D1 potentiator: enhances dopamine response at the human D1 receptor. HEK293 TREx D1 cells, calcium flux, dopamine EC20 potentiation. potentiation, % at 10 µM. hit rate 0.036% among 360,000; in the data active = potentiation above about 30%
TRHR agonist: activates the human TRH receptor | TRHR cells, calcium flux fluo-8, FDSS agonist mode | hit rate 0.18% among 360,000 | activation, % at 2 µM | P34981
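Fluo-8-loaded TRHR cells; 10 s baseline, compound added, kinetic Ca2+ fluorescence read 1/s, agonist mode.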
Hits are given with their value; - = inactive; . = no result given; ! = not confirmed by another sample. Cut-off read from the data, not from the text of the source, unless noted: active = activation above about 30%; inactive = the rest.

SMILES	D1 ag	D1 antag	TRHR PAM	D1 potentiator	TRHR agonist
COc1cc(/C=C/C(=O)N2CCN(Cc3ccccc3)CC2)cc(OC)c1OC	-	-	-	-	-
Cc1cccc(NC(=O)C(=O)NCC(c2cccnc2)N2CCOCC2)c1 (stereo not given)	-	-	-	-	-
O=S(=O)(N1CCCCCC1)N1CCNCC1	-	-	-	-	-
O=C(/C=C/NNC(=O)c1ccccc1)c1ccc([N+](=O)[O-])cc1	-	-	-	-	-
Cc1ccc(NC(=S)NNC(=O)Cn2nc([N+](=O)[O-])cc2C)cc1	-	-	-	-	-
CC(=O)c1cc2c(cc1NC(=O)c1c(C)nn(-c3ccc(C)cc3)c1-n1cccc1)OCO2	-	-	-	-	-
COC(=O)c1ccc(Cl)c(NC(=O)c2ccc(-c3ccccc3)cc2)c1	-	-	-	-	-
C=CCOc1ccc(/C=N/N2C(=O)C(CC(=O)Nc3ccc(F)cc3F)SC2=NC)cc1 (stereo not given)	-	-49	-	-	-
FC(F)(F)c1nc(NCc2ccccc2)c2nnn(Cc3ccccc3)c2n1	-	-	-	-	-
CCc1ccc(CNC(=O)c2ccc3c(c2)c(C)c(C)n3Cc2ccccc2)cc1	-	-	-	-	-
CN(C)CCN(C(=O)c1ccc(S(=O)(=O)N2CCc3ccccc32)cc1)c1nc2ccc(F)cc2s1	-	-36.5	-	-	-
COc1cc(S(=O)(=O)N2CCCN(C)CC2)ccc1NC(C)=O	-	-	30	-	-
COc1ccccc1-c1cc(C2CC2)nc(N)c1C#N	-	-	-	-	-
Cc1ccc(OC(=O)C(F)(F)F)c2c1NCCC2	-	-	-	34	-
O=C(Cn1c(=O)n(-c2ccc(F)c(Cl)c2)c(=O)c2sc3ccccc3c21)NC1CCCC1	-	-	-	-	-
Cc1nc2c(-c3ccc(F)cc3)c(C)nn2c(C)c1CCC(=O)NCc1cccc(Cl)c1	-	-39	-	-	-
COc1ccc(-c2cc(C(F)(F)F)n3nc(C(=O)Nc4cccc(Cl)c4Cl)cc3n2)cc1OC	-	-	-	-	-
O=C(COc1ccc(Cl)cc1)N1CCN(c2ccc([N+](=O)[O-])c(N3CCCCC3)c2)CC1	-	-31	-	-	-
Cc1cc(C)c2cc3c(N)c(C(=O)N4CCc5ccccc5C4)sc3nc2c1	-	-	-	-	-
CC(C)(C)OC(=O)n1cc(/C=N/NC(=O)c2ccco2)c2ccccc21	-	-	31	-	-
NC(=O)C1CCN(C(=O)COc2ccc(Nc3ccccc3)cc2)CC1	-	-	-	-	-
O=C(C1CCN(S(=O)(=O)c2cccc3cccnc23)CC1)N1CC=C(c2ccccc2)CC1	-	-43.6	-	-	-
COc1cccc(Oc2ccc(S(=O)(=O)N3CCCC3)cc2[N+](=O)[O-])c1	-	-	32	-	-
Cc1ccc(NC(=O)c2c(C)oc3ncn(CC(C)C)c(=O)c23)nc1	-	-	31.0	-	-
CNc1nc(Cl)c(SC)c(NCc2cccc(OC)c2)n1	-	-	-	-	-
SMILES	D1 ag	D1 antag	TRHR PAM	D1 potentiator	TRHR agonist
O=C(CSc1nnc(COc2ccc(Cl)cc2)o1)N1CCCC1	-	-	-	-	-
O=C1CN2C(=N1)N(Cc1ccccc1)c1ccccc12	-	-87	-	-	-
Cc1ccc(S(=O)(=O)N2CCC(=O)N(C(CO)Cc3ccccc3)CC2)cc1 (stereo not given)	-	-43	-	-	-
CN(C)c1ccnc(Oc2ccc(Cl)cc2)c1C#N	-	-	-	-	-
COc1ccc(CCC(=O)N2CCc3c([nH]c4ccccc34)C2c2ccc(F)cc2)cc1 (stereo not given)	-	-	-	-	-
Cc1cccc(CSc2nc3c(c(-c4cccs4)c2C#N)CN(C)CC3)c1	-	-37.7	-	-	-
CCc1nnc(NS(=O)(=O)c2ccc(NC(=S)NC(=O)c3ccc(OC)cc3)cc2)s1	-	-32	-	-	-
CCC(C)NC(=O)c1sc2nc(C)c(C(=O)Nc3ccc(C)cc3C)c(-c3ccc(Br)cc3)c2c1N (stereo not given)	-	-	-	-	-
N#C/C(=C\c1c[nH]c2ccccc12)C(=O)Nc1ncc(Cc2ccc(Cl)cc2Cl)s1	35	-	-	-	-
COc1cccc(NC(=O)Cn2c(=O)n(CCC(=O)NCCc3ccc(Cl)cc3)c(=O)c3ccccc32)c1	-	-	-	-	-
C[C@@H](NC(=O)C1(c2ccccc2)CCN(C(=O)OC(C)(C)C)CC1)C(=O)N[C@@H](C(=O)O)c1ccccc1	-	-51.9	-	-	-
Cc1ccc(C)c(CN2C(=O)C(=O)c3ccccc32)c1	-	-31	-	-	-
OCc1ccccc1OCCCOc1cccc2cccnc12	-	-31	-	-	-
CC(=O)Nc1nonc1-c1nc2ccccc2n1Cc1ccccc1Br	-	-70	-	-	-
COc1cc(C(=O)Nc2cnc(NC(=O)C(C)C)cc2C)cc(OC)c1OC	-	-47	-	-	-
O=C(N/N=C/C(Br)=C/c1ccccc1)C1CC1	-	-41	-	-	-
C=CCN1C(=O)CN=C1Nc1ccc(F)cc1	-	-	-	-	-
COc1ccc(NC(=O)CN2C(=O)NC3(CCCC3)C2=O)cc1Cl	-	-	-	-	-
CCOC(=O)c1ccc(CC(=O)c2ccc(O)c(O)c2O)o1	-	-47.5	-	-	-
COc1ccc(/C=N/n2c(-c3cc(C)[nH]n3)n[nH]c2=S)cc1	-	-	-	-	-
c1ccc2c(c1)nc1n2C2(N3CCOCC3)CCCC2C1N1CCOCC1 (stereo not given)	47	-	-	-	-
Cn1c(=O)oc2cc(S(=O)(=O)N3CCC(C(=O)NCC4COc5ccccc5O4)CC3)ccc21 (stereo not given)	-	-35	-	-	-
COc1cc(CN2CCN(C(O)(c3ccccc3)c3ccccc3)CC2)cc(OC)c1OC	-	-67	-	-	-
CC(C)c1ccc(OCC(=O)NCCS(=O)(=O)N2CCN(c3ccc(F)cc3)CC2)cc1	-	-	-	-	-
Cc1ccccc1CNC(=O)C(=O)NCC(c1ccc2c(c1)OCO2)N1CCOCC1 (stereo not given)	-	-	-	-	-
SMILES	D1 ag	D1 antag	TRHR PAM	D1 potentiator	TRHR agonist
Cc1cc2c(s1)c1cnn(Cc3cccc([N+](=O)[O-])c3)c(=O)c1n2C	-	-	-	-	-
Fc1ccc(/C=C\c2nccc3c2[nH]c2ccccc23)cc1	-	-	-	-	-
CCN(CC)CCCNc1ncnc2c1cnn2-c1ccc(C)c(C)c1	-	-	-	-	-
CC(C)OC(=O)NCCOC(=O)Nc1cccc(Cl)c1	-	-31	-	-	-
COc1ccc(CNC(=O)c2cc3sccc3n2C)cc1	-	-52	-	-	-
CCCCN(C)CC(O)Cn1cc(/C=C/C(=O)c2ccc(OCC)cc2)c2ccccc21 (stereo not given)	41.2	-56.3!	-	-	-
O=C(NCc1ccc2c(c1)OCO2)Nc1cccc(Cl)c1	-	-41.2	-	-	-

High-throughput results as filed in PubChem BioAssay.
